The assay has as its target Genome polyprotein (dengue virus type 2) (UniProt P29990).
The mark [1] stands for this setting: Thailand/16681/1984, Concentration 25.0 uM, Number of replicates 1.0.

Among all 2,000 compounds or so, about 110 (5.5%) showed an effect of 50% or more. The entries come from a sample that favours strong results as a whole.

By inhibition is commonly meant the drop in the measured response relative to a control, in per cent. For the compound `CCn1ncc(-c2ccccc2C(=O)Nc2cnn(C)c2)c1F`, the inhibition (Thailand/16681/1984, Concentration 49.5 uM, Number of replicates 2.0, Standard deviation 1.7362397615810676 %) was -3.37%; the inhibition (Thailand/16681/1984, Concentration 99.01 uM, Number of replicates 2.0, Standard deviation 3.5632406540879202 %) is -3.71%; the inhibition (Thailand/16681/1984, Concentration 198.0 uM, Number of replicates 2.0, Standard deviation 2.004108271976906 %) was -1.89%.
`COc1c(Cl)cccc1NC(=O)C1CCN(c2ccc(C=O)cc2)CC1`: the inhibition under setting [1] was determined as 13.9%.
On to `C[C@H]1CCC[C@H](C)N1CCNC(=O)C1CCN(c2ccc(C=O)cc2)CC1`, for which the inhibition under setting [1] amounted to 12.4%.
`CNC(=O)c1cn(C[C@H]2CCCN2C(=O)c2cccc3ncsc23)nn1`: the inhibition was determined as 0.293% (Thailand/16681/1984, Concentration 49.5 uM, Number of replicates 2.0, Standard deviation 0.1358580059513503 %); 0.707% (Thailand/16681/1984, Concentration 99.01 uM, Number of replicates 2.0, Standard deviation 0.18464096005398162 %); 0.879% (Thailand/16681/1984, Concentration 198.0 uM, Number of replicates 2.0, Standard deviation 0.18359188284769695 %).
Take `O=Cc1ccc(N2CCC(C(=O)NCc3ccc(Br)s3)CC2)cc1`: the inhibition under setting [1] amounted to 12.4%.
With `N#Cc1cccc(-c2nc3c(C(=O)Nc4ccc5c(c4)CNC5)cc(Cl)cc3[nH]2)c1`, the inhibition (Thailand/16681/1984, Concentration 99.5 uM, Number of replicates 2.0, Standard deviation 0.0717454001083366 %) stood at 96.4% and the inhibition (Thailand/16681/1984, Concentration 295.6 uM, Number of replicates 2.0, Standard deviation 0.16315483385791593 %) worked out at 93.6%.
In the case of `N#Cc1cccc(NC(=O)c2cccc(OCc3c(Cl)cccc3Cl)c2)c1`, the inhibition (Thailand/16681/1984, Concentration 49.5 uM, Number of replicates 2.0, Standard deviation 0.9750482899240065 %) amounted to 1.9%; the inhibition (Thailand/16681/1984, Concentration 99.01 uM, Number of replicates 2.0, Standard deviation 10.511808397875392 %) worked out at 16.1%; the inhibition (Thailand/16681/1984, Concentration 198.0 uM, Number of replicates 2.0, Standard deviation 5.918696266313343 %) came to 7%.
`O=C(Nc1ccc2c(c1)CNC2)c1cc(Cl)cc(C(F)(F)F)n1`: the inhibition runs as follows: (Thailand/16681/1984, Concentration 99.5 uM, Number of replicates 2.0, Standard deviation 0.07984298981903766 %) 98%; (Thailand/16681/1984, Concentration 295.6 uM, Number of replicates 2.0, Standard deviation 0.03008678069059277 %) 99.8%.
For `Cn1ncc2c(C(=O)Nc3ccc4c(c3)CNC4)cc(-c3cccnc3)nc21`, the inhibition runs as follows: (Thailand/16681/1984, Concentration 99.5 uM, Number of replicates 2.0, Standard deviation 0.6966055883154065 %) -0.716%; (Thailand/16681/1984, Concentration 295.6 uM, Number of replicates 2.0, Standard deviation 0.8690208118243027 %) 16.8%.
Consider `Cc1cnccc1NC(=O)c1cccc(C(F)(F)F)n1`, for which the inhibition (Thailand/16681/1984, Concentration 49.5 uM, Number of replicates 2.0, Standard deviation 0.6191824281934856 %) came out at 0.024%; the inhibition (Thailand/16681/1984, Concentration 99.01 uM, Number of replicates 2.0, Standard deviation 1.7542746720133946 %) was -0.908%; the inhibition (Thailand/16681/1984, Concentration 198.0 uM, Number of replicates 2.0, Standard deviation 1.379232208237382 %) was -0.988%.
On to `N#Cc1cccc(-c2nc3c(C(=O)NCc4ccccn4)cc(Cl)cc3[nH]2)c1`, for which the inhibition is -1.93% (Thailand/16681/1984, Concentration 99.5 uM, Number of replicates 2.0, Standard deviation 0.024300186977441064 %) and 5.47% (Thailand/16681/1984, Concentration 295.6 uM, Number of replicates 2.0, Standard deviation 0.2349015826654049 %).
Turning to `CCCOc1ccc(NC(=O)C2CCN(c3ccc(C=O)cc3)CC2)cc1`, under setting [1], the inhibition stood at 0.636%.
As for `O=Cc1ccc(N2CCC(C(=O)N3CCN(C(c4ccc(F)cc4)c4ccc(F)cc4)CC3)CC2)cc1`, under setting [1], the inhibition stood at 1.35%.
`COc1cccc(Cn2ncc(C3CCNCC3)c2C)n1`: the inhibition is -2.28% (Thailand/16681/1984, Concentration 49.5 uM, Number of replicates 2.0, Standard deviation 0.6865140838852157 %); -0.708% (Thailand/16681/1984, Concentration 99.01 uM, Number of replicates 2.0, Standard deviation 1.8857815426916016 %); -0.083% (Thailand/16681/1984, Concentration 198.0 uM, Number of replicates 2.0, Standard deviation 1.685903611817113 %).
In the case of `O=Cc1ccc(N2CCC(C(=O)NCCCn3nccc3C3CC3)CC2)cc1`, under setting [1], the inhibition is 15.6%.
Regarding `O=Cc1ccc(N2CCC(C(=O)Nc3cc(C(F)(F)F)ccn3)CC2)cc1`, the inhibition under setting [1] came out at 10.8%.
Turning to `Cc1cc(CO)c2cccc(NC(=O)c3nc(C4CCNCC4)oc3C)c2n1`, the inhibition reads like this: (Thailand/16681/1984, Concentration 49.95 uM, Number of replicates 2.0, Standard deviation 36.17788639576005 %) 67.7%; (Thailand/16681/1984, Concentration 99.9 uM, Number of replicates 2.0, Standard deviation 0.36888000776056334 %) 98.7%.
Turning to `Cc1cc(CO)c2cccc(Cc3cccc(NC(=O)c4nc(C5CCNCC5)oc4C)c3)c2n1`, the inhibition was -2.68% (Thailand/16681/1984, Concentration 49.95 uM, Number of replicates 2.0, Standard deviation 2.427412589513284 %) and -3.1% (Thailand/16681/1984, Concentration 99.9 uM, Number of replicates 2.0, Standard deviation 2.040383474434353 %).
Consider `CNc1ccccc1C(=O)Nc1ccccc1Cc1cccc2c(CO)cc(C)nc12`, for which the inhibition was -6.32% (Thailand/16681/1984, Concentration 49.95 uM, Number of replicates 2.0, Standard deviation 0.9187611737377075 %) and -7.75% (Thailand/16681/1984, Concentration 99.9 uM, Number of replicates 2.0, Standard deviation 0.9402243720481833 %).
As for `Cc1cc(CO)c2cccc(Cc3ccccc3NC(=O)c3nc(C4CCNCC4)oc3C)c2n1`, the inhibition came to 3.36% (Thailand/16681/1984, Concentration 49.95 uM, Number of replicates 2.0, Standard deviation 1.1742415452444355 %) and 69.9% (Thailand/16681/1984, Concentration 99.9 uM, Number of replicates 2.0, Standard deviation 2.967451033370285 %).
Consider `Cc1cc(CO)c2cccc(NC(=O)c3nc(-c4ccccc4)oc3C(F)(F)F)c2n1`, for which the inhibition is, setting by setting: (Thailand/16681/1984, Concentration 49.95 uM, Number of replicates 2.0, Standard deviation 3.021297847027803 %) 28.1%; (Thailand/16681/1984, Concentration 99.9 uM, Number of replicates 2.0, Standard deviation 2.6625533133971393 %) 43.6%.
With `Cc1cc(CO)c2cccc(C[C@H](NC(=O)c3nc(C4CCNCC4)oc3C)C(=O)O)c2n1`, the inhibition (Thailand/16681/1984, Concentration 49.95 uM, Number of replicates 2.0, Standard deviation 0.8080216779744858 %) is 2.79% and the inhibition (Thailand/16681/1984, Concentration 99.9 uM, Number of replicates 2.0, Standard deviation 0.4573836691864076 %) was found to be 10%.
`Cc1nccc(Cn2cc(C3CCNCC3)c(C)n2)n1`: the inhibition is, setting by setting: (Thailand/16681/1984, Concentration 49.5 uM, Number of replicates 2.0, Standard deviation 0.12424043789356491 %) -1.07%; (Thailand/16681/1984, Concentration 99.01 uM, Number of replicates 2.0, Standard deviation 0.32682664095966646 %) -0.665%; (Thailand/16681/1984, Concentration 198.0 uM, Number of replicates 2.0, Standard deviation 1.945197851645592 %) 1.76%.
As for `CN(Cc1nc2ccccc2n1C)C(=O)C1CCN(c2ccc(C=O)cc2)CC1`, the inhibition under setting [1] turned out to be 14.9%.
As to `CNC(=O)c1cn(S(=O)(=O)c2ccc(Oc3ccccc3Cl)cc2)c2ccc(Cl)cc12`, the inhibition is, setting by setting: (Thailand/16681/1984, Concentration 49.5 uM, Number of replicates 2.0, Standard deviation 1.1380993582408887 %) 0.625%; (Thailand/16681/1984, Concentration 99.01 uM, Number of replicates 2.0, Standard deviation 1.0406365412270837 %) 4.48%; (Thailand/16681/1984, Concentration 198.0 uM, Number of replicates 2.0, Standard deviation 0.5161930213749926 %) 12.8%.
`CNC(=O)c1cc(Cl)c(F)cc1NS(=O)(=O)c1ccc(Oc2ccccc2Cl)cc1`: the inhibition (Thailand/16681/1984, Concentration 49.5 uM, Number of replicates 2.0, Standard deviation 0.030615470758313425 %) amounted to 98.6%; the inhibition (Thailand/16681/1984, Concentration 99.01 uM, Number of replicates 2.0, Standard deviation 0.03013533386007732 %) amounted to 99.7%; the inhibition (Thailand/16681/1984, Concentration 198.0 uM, Number of replicates 2.0, Standard deviation 0.00477978979592347 %) was 98.7%.

(Values after ChEMBL document CHEMBL5606460, “ASAP - DENV-2 NS2B-NS3 protease fluorescence single point” (2024).)
